Screens from PubChem BioAssay.
ATXN viability = Viability Counterscreen for Primary qHTS for Inhibitors of ATXN expression. S2 cells (HEK-293 line with an ATXN2-luciferase reporter) viability, CellTiter-Fluor protease fluorescence, 24 h. Potency, µM (doses to about 56.7 µM), actives largely listed as cytotoxic. actives 0.49% (n = 400,000). AID 651635, 2014; note: nearly all actives have a fitted effect of over 40% in size
TGFb SMAD3 inh = qHTS for Inhibitors of TGF-b. HepG2 CAGA-GFP TGF-b/SMAD3 reporter, GFP fluorescence, 18 h; TGF-beta stimulated, 500 pg/mL final. Potency, µM (highest dose often 46.1 µM), for the others: at the top dose activity, negative = inhibition, most hits filed as inhibitors. actives 1.2% (n = 410,000); note: % is set by controls: 0 for no effect and ±100 for the full control effect; nearly all actives have a fitted effect of over 65% in size
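GFP signal (ex488/em500-530) from TGF-beta-stimulated HEPG2 CAGA-GFP cells, 500 pg/mL final, 18 h at 37 degrees C in DMEM plus 1% FBS, normalized to unstimulated and DMSO-stimulated controls.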
HepG2 tox = qHTS for Inhibitors of TGF-b: Cytotox Counterscreen; HepG2 CAGA-GFP viability, ATP luminescence, 18 h; Potency, µM (series often up to 46.1 µM), for inactives: at the highest dose activity change, negative = cytotoxicity, most hits filed as cytotoxic; actives 0.76% (n = 410,000)
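CellTiter-Glo luminescence gave cytotoxicity after 18 hours at 37 degrees C. The cells were HepG2 CAGA-GFP in 1% FBS DMEM, stimulated with 500 pg/mL TGF-beta after compound addition. %Activity was normalised to no-cell wells (complete cell-killing) and DMSO (no toxicity), and curves were fitted and classified.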
ATXN2 expr inh = Primary qHTS for Inhibitors of ATXN expression. HEK-293 ATXN2-luciferase reporter, luminescence, 24 h. Potency, µM (highest dose often 57 µM), inactives show top-dose activity change, negative = inhibition, most hits filed as inhibitors. actives 0.72% (n = 360,000); note: % is set by controls: 0 for no effect and ±100 for the full control effect; nearly all actives have a fitted effect of over 55% in size
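ATXN2-luciferase reporter cells (luciferase flanked by upstream and downstream ATXN2 gene portions) were treated 24 h at 37 °C with compounds at up to 57 uM. SteadyGlo luminescence gave expression; GF-AFC fluorescence gave viability.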
ALOX12 inh = Primary qHTS assay for inhibitors of human arachidonate 12S-lipoxygenase (ALOX12): Round 2; Polyunsaturated fatty acid lipoxygenase ALOX12 (Homo sapiens), P18054; purified 12hLO, xylenol orange hydroperoxide absorbance; Potency, µM (doses to about 108 µM), inactives show at the highest dose activity change, negative = inhibition, usual class: inhibitors; actives 1.1% (n = 580,000); note: % is set by controls: 0 for no effect and ±100 for the full control effect
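Purified human 12hLO (150 nM final) in 25 mM Hepes, 0.01% Triton X-100, pH 7.0 was preincubated 15 min at room temperature with compound. Then 40 uM arachidonic acid was added, 30 min. Hydroperoxide was read by Fe-XO absorbance ratio 573/405 nm.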
Active calls of the source: *; i = inactive; ? = inconclusive; nt = no result shown; ! = not confirmed by another sample. Shown are actives, neighbours in structure and some others; about 2.7% of the full set was active somewhere. Calls come from the whole dose curve; as a rule, active = well fitted curve in the direction sought with a large enough effect; inconclusive = small, poorly fitted or top-dose-only effect, or another doubt; inactive = no such curve, though single readings can be large; an effect the other way counts as inactive or inconclusive. Potency is the fitted concentration of half-maximal effect.

SMILES	ATXN viability	TGFb SMAD3 inh	HepG2 tox	ATXN2 expr inh	ALOX12 inh
CCCCOc1ccccc1-c1ccccc1CN1[C@@H](C(C)C)COCCS1(=O)=O	?	?	-39%	-26%	?
Cn1c(=O)c2c3c(sc2n2c(SCC(N)=O)nnc12)CC(C(C)(C)C)CC3 (configuration not stated)	i	1%	13µM*	-11%	1%
CCC(CC)C(=O)Nc1nn2c(CC(C)C)nnc2s1	nt	nt	nt	nt	16µM*
CN(C)c1ccc(C=C2C=C(c3ccccc3)OC2=O)cc1	i	?	-60%	nt	?
CCc1ccc(OCC(=O)N(Cc2cccs2)c2ccc(Cl)cc2)cc1	?	16µM*	-33%	-31%	0%
Cc1nc2sc(C(N)=O)c(N)c2c2c1CCCC2	i	?	20µM*	11%	34%
CCn1c(=O)n(CC)c2cc(Sc3ccccc3)c(NC(=O)c3cccc(F)c3)cc21	nt	nt	nt	nt	18%
NC(Cc1ccc(C(F)(F)F)cc1)c1csc(NC(=O)NCCc2ccccc2)n1 (configuration not stated)	?	14µM*	11µM*	?	?
OC(C1=CC(=Cc2ccncc2)c2ccccc21)c1ccncc1 (configuration not stated)	i	-5%	-4%	23%	?
CC(=O)NNC(=S)NC(=O)c1cccc([N+](=O)[O-])c1	i	0%	-13%	-4%	?
O=C(COc1cccnc1[N+](=O)[O-])Nc1c(Cl)cccc1Cl	i	6%	8%	3%	-10%
CC(=O)C(C(C)=O)c1c(Cl)c(O)c(O)c2c(C(=O)c3ccccc3)coc12	?	?	-39%	25µM*	?
COCCNC(=O)c1ccc2c(c1)N(C)C(CC(=O)N1CCCOCC1)CO2 (configuration not stated)	nt	nt	nt	nt	-6%
COc1cccc(/C=N/n2c(-c3n[nH]c4c3CCC4)n[nH]c2=S)c1O	i	-3%	1%	-6%	40µM*
CCNc1ncnc2sc3c(c12)CCN(S(=O)(=O)c1ccccc1)C3	nt	nt	nt	nt	6%
Cc1cc(C)c2nc(N(Cc3cccnc3)C(=O)CCS(=O)(=O)c3ccccc3)sc2c1	nt	?	1%	nt	-24%
COCCNC(=O)CS(=O)(=O)Cc1nc(-c2cccc(OC)c2)oc1C	nt	nt	nt	nt	-2%
O=C(c1cc2cc(Cl)ccc2[nH]1)N1CCN(c2ccccc2F)CC1	i	-1%	-10%	-1%	0%
Cn1nc(C(=O)NCCc2cccs2)c2ccccc2c1=O	nt	nt	nt	nt	6%
COc1ccc(Nc2cc3c(cn2)cc(-c2cccc(C(F)(F)F)c2)n3C)cc1	nt	nt	nt	nt	45µM*
COc1cc(NC(=S)Nc2cccnc2)cc(OC)c1OC	i	4%	-9%	-1%	45µM*
C(C#CCCCCCCCCC[n+]1ccccc1)#CCCCCCCCCC[n+]1ccccc1	13µM*	11µM*	-163%	7.1µM*!	nt
CCOC(=O)C(=CNc1ccc2c(c1)nnn2-c1ccc(Cl)cc1)C(=O)OCC	?	8%	16%	24µM*	-10%
CC(C)Cc1ccc(C(C)CC2=CCC(CN(C)C)C2=O)cc1 (configuration not stated)	nt	?	7.9µM*	?	-27%
O=C(Nc1ncn(Cc2ccccc2)n1)c1cc(S(=O)(=O)N2CCCC2)c(Cl)cc1Cl	nt	nt	nt	nt	32%
